Screening results from PubChem BioAssay.
Rows were chosen to be rich in hits. Some 9.5% of all compounds tested hit in one or more screens of this group.
Pf growth 96h: P. falciparum growth inhibition at 96 hours. P. falciparum luciferase reporter growth, 96 h. Potency, µM (doses to about 28.7 µM), most hits filed as inhibitors. hit rate 6.9% among 320,000. AID 504834; active means well fitted inhibition curve with a large enough effect; inconclusive means small, poorly fitted or top-dose-only effect, or another doubt; inactive means no such curve, though single readings can be large or run the other way
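Erythrocytes infected with luciferase-expressing P. falciparum were dispensed at 2% hematocrit and 0.05% parasitemia (final), then incubated with compounds 96 hours at 37 C in 5% CO2. Luminescence after detection reagent addition reported growth.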
NS1 inh: influenza NS1 inhibition | Potency, µM (series often up to 46.1 µM) | hit rate 0.4% among 270,000 | AID 2326; further: actives are rising curves; nearly all actives have a fitted effect of over 50% in size
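Read-out: OD600 growth recovery of NS1-expressing budding yeast. Cells grown overnight at 30C in -URA glucose medium, washed, resuspended and diluted 1:100 in 2% galactose assay medium, pH 6.0. Same strain lacking NS1 served as positive control.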
RE007 growth inh: less growth of the S. pombe RE007 Vpr strain; S. pombe RE007 Vpr strain, BacTiter-Glo ATP luminescence, 24 h; Potency, µM (highest dose often 92.2 µM), most hits filed as inhibitors; hit rate 0.21% among 360,000; AID 651644; active means well fitted falling curve with a large enough effect; inconclusive means small, poorly fitted or top-dose-only effect; inactive means no such curve, though single readings can be large or run the other way; further: nearly all actives have a fitted effect of over 50% in size
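Fission yeast RE007 carrying one integrated HIV-1 vpr copy, seeded at OD 0.01 in PMG+AL medium with 23 nL pinned compound. Grown 24 h at 30 degrees; viability read by BacTiter-Glo luminescence after 5 min.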
SARS PLpro yeast: blocks SARS-CoV papain-like protease in a yeast assay; S. cerevisiae expressing SARS-CoV PLpro, growth rescue; Potency, µM (titrated, usually from 32.9 µM), most hits filed as activators; hit rate 0.19% among 330,000; further: nearly all actives have a fitted effect of over 55% in size
Pf growth 48h: inhibits P. falciparum growth in the first generation, 48 h; P. falciparum luciferase growth in erythrocytes, 48 h; AID 504832; hit rate 5.9% among 310,000; Potency, µM (titrated, usually from 28.7 µM), usual class: inhibitors; active means well fitted inhibition curve with a large enough effect; inconclusive means small, poorly fitted or top-dose-only effect, or another doubt; inactive means no such curve, though single readings can be large or run the other way
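Firefly luciferase activity from engineered P. falciparum reports growth; inhibitors lower the luminescent signal. Cultures contained 2% hematocrit erythrocytes at 0.1% final parasitemia.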
Large screens that a line does not name were inactive. Unless noted, the call rests on the fitted dose curve.

Cn1c(=O)c2c(nc(C3CC4C5CCC(C5)C4C3)n2C)n(C)c1=O (stereo unspecified)	none (no result: Pf growth 96h, NS1 inh, SARS PLpro yeast, Pf growth 48h)
COc1ccc(C2c3c(ccc4ccccc34)Oc3ncn4nc(-c5ccco5)nc4c32)cc1 (stereo unspecified)	Pf growth 96h 3.7µM, Pf growth 48h inconclusive
COc1cc2ccccc2cc1C(=O)N1CC(C)OC(C)C1 (stereo unspecified)	none (no result: Pf growth 96h, NS1 inh, SARS PLpro yeast, Pf growth 48h)
CCn1c(COc2ccccc2C)nnc1SCC(=O)OC	Pf growth 96h inconclusive
CCN(CC)C(=O)CN(c1cc2c(cc1OC)oc1ccccc12)S(=O)(=O)c1ccc(C)cc1	Pf growth 48h 12µM (no result: Pf growth 96h)
Cc1ccc(NC(=S)N2CCCC(O)C2)cc1 (stereo unspecified)	none (no result: NS1 inh)
O=C(Nc1nc2n(n1)C(c1ccc(Cl)cc1)CC(c1ccc(Cl)cc1)N2)c1ccco1 (stereo unspecified)	Pf growth 96h inconclusive, NS1 inh inconclusive, Pf growth 48h 10µM
COc1ccc(Cl)cc1NC(=O)CN(C)C(=O)c1cc(=O)c2ccccc2o1	Pf growth 96h inconclusive, Pf growth 48h 11.7µM (no result: NS1 inh)
Cc1ccc(NC(=O)COc2cccc(Oc3ccccc3)c2)cc1S(=O)(=O)N1CCOCC1	Pf growth 96h inconclusive, Pf growth 48h 10.4µM (no result: NS1 inh)
Cc1ccc(C(=O)OCCc2sc[n+](Cc3ccccc3)c2C)cc1	Pf growth 96h 1µM, Pf growth 48h 1.5µM
Cc1ccc(NC(=O)COC(=O)C2=NNC(=O)CC2)c(Br)c1	none (no result: Pf growth 96h, NS1 inh, Pf growth 48h)
CC(=O)c1cccc(NC(=O)CN2C(=O)NC(C)(c3ccc4c(c3)OCCCO4)C2=O)c1 (stereo unspecified)	Pf growth 48h inconclusive (no result: NS1 inh)
CCCCCNc1nc(NCCCO)c(C#N)c2c1CN(C)CC2	Pf growth 96h 12µM (no result: Pf growth 48h)
COCCN1CCN(C(=O)C2CCC(=O)N(Cc3ccccc3F)C2)CC1 (stereo unspecified)	Pf growth 96h inconclusive
CCn1c2ccccc2c2cc(NC(=O)C(C)Oc3ccccc3)ccc21 (stereo unspecified)	Pf growth 96h inconclusive, Pf growth 48h inconclusive
O=C(NN=Cc1c(O)ccc2ccccc12)c1ccc2c(c1)OCO2	none (no result: Pf growth 96h, NS1 inh, Pf growth 48h)
COc1cc2c(=O)n(CCCC(=O)NCC3CCCO3)c(=O)n(CC(=O)c3ccc(F)cc3)c2cc1OC (stereo unspecified)	Pf growth 48h inconclusive (no result: NS1 inh)
COc1cc(NC(=O)C2CCCN(S(=O)(=O)c3ccc4c(c3)oc(=O)n4C)C2)cc(OC)c1 (stereo unspecified)	none (no result: Pf growth 48h)
O=C(Nc1ccc2c(c1)Cc1ccccc1-2)[C@@H]1[C@H](C(=O)O)[C@]2(Cl)C(Cl)=C(Cl)[C@@]1(Cl)C2(Cl)Cl	none (no result: Pf growth 96h, RE007 growth inh, SARS PLpro yeast, Pf growth 48h)
CC(OC(=O)CCN=C1NS(=O)(=O)c2ccccc21)C(=O)Nc1ccc(F)c(F)c1F (stereo unspecified)	none (no result: NS1 inh)
c1cncc(-c2nc(NCc3ccco3)c3ccccc3n2)c1	SARS PLpro yeast inconclusive, Pf growth 48h 12µM
CN(C)C(CNC(=O)c1ccc(NS(=O)(=O)c2ccc3[nH]c(=O)[nH]c3c2)cc1)c1ccccc1 (stereo unspecified)	Pf growth 48h inconclusive (no result: NS1 inh)
COc1ccccc1C(=O)NCCC(=O)NCC(c1ccco1)N1CCCC1 (stereo unspecified)	Pf growth 96h 12µM (no result: NS1 inh)
COc1ccc2[nH]c3nc(SC(C)C)nnc3c2c1	Pf growth 96h 5.22µM
CCOC(=O)N1CCN(C(=O)C2CCN(S(=O)(=O)CC)CC2)CC1	Pf growth 96h 1.7µM
c1ccc2c(c1)COC(CNC1CCCCC1)OC2	none
O=C(NCc1ccccc1)C1=C[C@H](c2csc3ccccc23)C[C@H](OCc2ccc(CO)cc2)O1	Pf growth 96h 13µM, Pf growth 48h 9.3µM
CN1/C(=C\C(=O)c2ccco2)c2ccccc2CC1(C)C	Pf growth 96h 9.3µM
CCOc1ccc(CCNC(=O)CCC(=O)N2CCOc3ccccc32)cc1OCC	none
CC(C)CC1NC(=O)c2cc3ccccc3cc2-n2c1nc1ccc(Cl)cc1c2=O (stereo unspecified)	none (no result: Pf growth 96h, NS1 inh, SARS PLpro yeast, Pf growth 48h)
Cc1ccc2[nH]c(=O)c(CN(Cc3nnnn3Cc3ccccc3)C3CCCC3)cc2c1	Pf growth 48h 13.1µM
COc1ccc(OCC(=O)N/N=C(\C)c2ccc(-n3ccnc3)cc2)cc1	none
CCc1cccc(NC(=O)C2CCCN2S(=O)(=O)c2ccc3c(c2)CC(C)N3C(C)=O)c1 (stereo unspecified)	Pf growth 96h inconclusive, Pf growth 48h 12µM
CC(=O)OC1C2CCC1C(N1CCCCC1)CC2 (stereo unspecified)	none (no result: NS1 inh)
O=C1C(Nc2ccccc2)=C(N2CCCCC2)C(=O)c2ccccc21	RE007 growth inh inconclusive, Pf growth 48h 0.47µM
Cc1ccc(C(=O)N2CC(C)OC(C)C2)c(Cl)c1 (stereo unspecified)	Pf growth 96h 3.7µM (no result: Pf growth 48h)
CC(=O)N/N=C(\C)c1cccc(C(F)(F)F)c1	Pf growth 48h inconclusive
